These results are taken from PubChem BioAssay (Tox21).

Inconclusive results are not listed. Entries that show only a call come without a potency. Activity calls are given as the source filed them. Calls come from the whole dose curve.
Potency is the fitted concentration of half-maximal effect.

The nature of this assay: p53 small molecule agonists, cell-based qHTS assay: qHTS cell viability counter screen (AID 1963581). Note: nearly all actives have a fitted effect of over 45% in size. Particulars: p53RE-bla HCT-116 viability, ATP luminescence, 16 h; series mostly up to 66 µM. From the text:
National Center for Advancing Translational Sciences [NCATS]
Division of Preclinical Innovation [DPI]
U.S. Environmental Protection Agency [EPA]
National Institutes of Environmental Health Sciences [NIEHS]
National Toxicology Program [NTP]
U.S. Food and Drug Administration [FDA]
p53, a tumor suppressor protein, is activated following cellular insult, including DNA damage and other cellular stresses. The activation of p53 regulates cell fate by inducing DNA repair, cell cycle arrest, apoptosis, or cellular senescence. The activation of p53, therefore, is a good indicator of DNA damage and other cellular stresses. The CellSensor p53RE-bla HCT-116 cell line (Invitrogen) contains a stably integrated beta-lactamase reporter gene under control of the p53 response elements. The activation of the reporter gene under culture conditions can be detected by fluorescence intensity. This cell line was used to screen the Tox21 compound library in a 1536-well plate format and to identify agonists that activate the p53 signaling pathway. The cytotoxicity of the Tox21 compound library against the p53 RE-bla HCT-116 cell line was tested in parallel by measuring the intra cellular ATP content in the same wells.
Tox21 Assay Protocol Summary:
The p53RE-bla cells were dispensed at 4,000 cells/5 ul/well in 1536-well black wall/clear bottom plates using a Multidrop dispenser. After the assay plates were incubated at a 37 C/5% CO2 incubator for 5 hours, 23 nL of compounds dissolved in DMSO, positive controls or DMSO only was transferred to the assay plate by a pin tool. The plates were incubated at 37 C for 16 hours. After 1 uL of LiveBLAzerTM B/G FRET substrate was added using a Flying Reagent Dispenser, the plates were incubated at room temperature for 2 hours, and fluorescence intensity was measured by an Envision plate reader. For cell viability readout that measures cytotoxicity, 4 ul/well of CellTiter-Glo reagent was added into the assay plates using a Flying Reagent Dispenser. After 30 min incubation at room temperature, the luminescence intensity in the plates was measured using a ViewLux plate reader.
On to `O=[Se]=O`, for which the Potency entry was “inactive”.

For the compound `CN(C)c1ccc(N=Nc2ccccc2)cc1`, the Potency result is “inactive”.

Turning to `CN1C(=O)C(O)N=C(c2ccccc2)c2cc(Cl)ccc21` (stereo not given), the Potency entry is “inactive”.

As to `CCC(CC)(CNC(=O)CCCO)c1cccc(OC)c1`, the Potency entry is “inactive”.

Regarding `NCC(CC(=O)O)c1ccc(Cl)cc1` (stereo not given), the activity change, negative = cytotoxicity was -8.51% [at 0.249 µM] (inactive).

Take `CC1(C(=O)Nc2ccc(O)c(Cl)c2Cl)CCCCC1`: the Potency result is “inactive”.

With `C[N+]1(C)[C@@H]2CC[C@H]1CC(OC(=O)C(CO)c1ccccc1)C2` (stereo not given in full), the Potency result was “inactive”.

Turning to `Clc1ccccc1`, the Potency entry was “inactive”.

Consider `CCOCn1c(-c2ccc(Cl)cc2)c(C#N)c(Br)c1C(F)(F)F`, for which the Potency is 10.2 µM (active).

As to `O=C(NC(=O)c1c(F)cccc1F)Nc1cc(Cl)c(OC(F)(F)C(F)F)c(Cl)c1`, the Potency entry was “inactive”.

In the case of `CC(C)(C)NC[C@H](O)c1ccc(O)cc1Cl`, the Potency result is “inactive”.

Regarding `CCN(CC)CCOC(=O)C(O)(c1ccccc1)c1ccccc1`, the Potency entry was “inactive”.

For the compound `CCCCCCCC(=O)Cl`, the Potency result is “inactive”.

Regarding `C=CCOC(=O)C(C)(C)OC(=O)c1cc(-n2c(=O)cc(C(F)(F)F)n(C)c2=O)ccc1Cl`, the Potency result was “inactive”.

In the case of `Clc1ccccc1-c1ccccc1Cl`, the Potency entry was “inactive”.

Consider `CCS(=O)(=O)CCSP(=O)(OC)OC`, for which the Potency result was “inactive”.

With `CC(C)(C)c1cc(O)ccc1O`, the Potency result is “inactive”.

Consider `Clc1cccc2ccccc12`, for which the Potency result is “inactive”.

Take `O=c1[nH]c2cc(Cl)ccc2n1C1CCNCC1`: the Potency entry is “inactive”.

Turning to `CC(C)[N+](=O)[O-]`, the Potency result is “inactive”.

As to `FC(F)C(F)(F)OCC(Cn1cncn1)c1ccc(Cl)cc1Cl` (stereo not given), the Potency entry is “inactive”.

Turning to `CCn1cc[n+](C)c1` (tested in a mixture with another compound), the Potency result is “inactive”.

On to `N[C@@H]1C[C@H]1c1ccccc1`, for which the Potency result was “inactive”.

For the compound `Clc1ccc(C(OCCN2CCCCC2)c2ccccc2)cc1` (stereo not given), the Potency result is “inactive”.

For the compound `C(COCC1CO1)OCC1CO1` (stereo not given), the Potency entry was “inactive”.

`CC(C)(C)NCC(O)c1cc(Cl)c(N)c(Cl)c1` (stereo not given): the Potency result was “inactive”.

As for `CC(=O)[O-].CC(=O)[O-].CC(=O)[O-].[Cr+3]`, the Potency result was “inactive”.

For `O=C(Cl)C(Cl)(Cl)Cl`, the Potency entry is “inactive”.

Turning to `NNCCO`, the Potency result is “inactive”.

Take `N#CC(O)c1ccccc1` (stereo not given): the Potency result was “inactive”.

With `CCOC(=O)NC(C)(C)Cc1ccc(Cl)cc1`, the Potency entry is “inactive”.

Regarding `CCOc1cc(C(C)(C)C)ccc1C1COC(c2c(F)cccc2F)=N1` (stereo not given), the Potency result was “inactive”.

Consider `ClC(Br)Br`, for which the Potency entry was “inactive”.

In the case of `COC(=O)N(C(=O)N1COC2(C(=O)OC)Cc3cc(Cl)ccc3C2=N1)c1ccc(OC(F)(F)F)cc1` (stereo not given), the Potency result is “inactive”.

Regarding `CN(C)CCN(C)C`, the Potency entry is “inactive”.

Consider `O=C(N[C@@H]1N=C(c2ccccc2F)c2cccc3c2N(CC3)C1=O)c1cc2ccccc2[nH]1`, for which the Potency entry is “inactive”.

As for `CO/N=C(/C(=O)OC)c1ccccc1COc1ccccc1C`, the Potency entry was “inactive”.

As for `Cc1ncc(C[n+]2csc(CCO)c2C)c(N)n1`, the Potency result is “inactive”.

For the compound `C=CCN1CC[C@]23c4c5ccc(O)c4O[C@H]2C(=O)CC[C@@]3(O)[C@H]1C5`, the Potency entry was “inactive”.

In the case of `CCOP(=S)(OCC)Oc1cc(C)nc(N(CC)CC)n1`, the Potency entry was “inactive”.
